# Assay results: PubChem BioAssay (EPA / NIEHS)
# Where “and” joins values, the source holds several entries; their conditions need not be identical. Equal entries are not always repeated. Results filed as inconclusive are left out. Some compounds were tested as several samples or in several runs, with calls that do not always agree. Calls of active or inactive are those of the source. How the source made its calls: active means hit-call score of the fitted dose curve at least 0.9, where 1 is the maximum; inconclusive means response in the unintended direction; inactive means score below 0.9.
# Test: CCTE_Shafer_MEA_dev_active_electrodes_number: CCTE's Neural Network Formation Assay for Number of Active Electrodes, Shafer Lab (AID 2284040);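 on AC50: potency for loss of active electrodes versus DMSO so lower counts are hits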
# Protocol: CCTE_Shafer_MEA_dev assay is conducted using Axion Biosystems 48 well microelectrode array (MEA) plates and Maestro recording system. Each well of the MEA plate contains a grid of 16 microelectrodes embedded in the culture surface. Electrically active cells, such as neurons, can be cultured over the electrodes, and electrical activity in these cells can be recorded extracellularly. The spontaneous firing of neurons is captured from each electrode on a microsecond timescale providing both temporally and spatially precise data. […] The CCTE_Shafer_MEA_dev assay uses primary cultures of rat cortical neurons. Recordings are made on days post-plating 5, 7, 9 and 12. As these cultures mature over time, neural networks develop functional activity and form cohesive networks in which electrical activity can be highly coordinated. CCTE_Shafer_MEA_dev_active_electrodes_number is 1 of 19 assay components of the CCTE_Shafer_MEA_dev assay. It measures the number of electrodes in a well with a mean firing rate of at least 5 spikes (action potential firings) per minute during a recording in a microelectrode array (MEA) using Axion Biosystems Maestro 768 channel amplifier with the AxIS adaptive spike detector. To collapse across multiple recordings made on days post-plating 5, 7, 9 and 12, the trapezoidal area-under-the-curve of the component is calculated.Data from the assay component CCTE_Shafer_MEA_dev_active_electrodes_number was analyzed into 1 assay endpoint. This assay endpoint, CCTE_Shafer_MEA_dev_active_electrodes_number, was analyzed in the negative analysis fitting direction relative to DMSO as the negative control and baseline of activity. Using a type of functional reporter, gain or loss-of-signal activity can be used to understand electrical activity.
# On the day prior to culture, each well was coated thoroughly with 150 uL of 0.05% polyethyleneimine (PEI, Sigma Cat P3143) in 50 mM HEPES (Sigma Cat H7523) at a pH of 8. The plate was incubated at 37C for one hour. PEI was rinsed out with 500 uL of sterile water three times. Plates were stored at 4C until the day of culture. This culture was plated at a seeding density of 1.5 x 10^5 cells/well on a 48-well MEA plate, prepared as described above. Cells were administered via a 25 uL media/laminin ([…]; Sigma Cat L2020-1MG) drop directly onto the microelectrode array, as adding the cells with the laminin results in better attachment than pre-coating with laminin. After 2 hours, an additional 475 uL of cortical media was added and the cells returned to the incubator. Exposure starts at day 0 of plating and is continued over twelve days of network development until the experiment is terminated. Cells are fed with fresh medium on DIV 5 and 9, following the recordings on those days. The entire volume of media in the well is exchanged and any vehicle or compound treatment is renewed. Complete details are found in OP-NHEERL/ISTD/SBB/TJS/2015-03-r0 (available on request, email shafer.tim@epa.gov). Measurement of the electrical activity is non-invasive, and recordings can be made from the same plate over multiple different days of the culture. In cortical neurons, this allows for the measurement of extracellular action potentials over the period during which networks form in the MEA plate.
SMILES,outcome,AC50
NC(=O)N1c2ccccc2C=Cc2ccccc21,inactive,
Cn1cc[nH]c1=S,inactive,
OCCC(F)(F)C(F)(F)C(F)(F)C(F)(F)F,inactive,
c1ccc2cc3ccccc3cc2c1,inactive,
FC(F)(F)COC(OCC(F)(F)F)OCC(F)(F)F,inactive,
C[C@]12C=CC(=O)C=C1CC[C@H]1[C@@H]3C[C@@H](O)[C@](O)(C(=O)CO)[C@@]3(C)C[C@H](O)[C@@]12F,inactive,
OC(O)(C(F)C(O)(O)C(F)(F)F)C(F)(F)F,inactive,3.9 µM (active)
COc1cc2c(c(OC)c1OC)-c1ccc(OC)c(=O)cc1[C@@H](NC(C)=O)CC2,,0.0284 µM (active)
c1ccc2c(c1)-c1cccc3c1c-2cc1ccccc13,,7.57 µM (active)
CCOc1ccc2[nH]cc(C(=O)NCc3ccccc3)c(=O)c2n1,,1.23 µM (active)
OC(Cn1cncn1)(Cn1cncn1)c1ccc(F)cc1F,inactive,
Nc1ccn([C@@H]2O[C@H](CO)[C@@H](O)[C@@H]2O)c(=O)n1,,185 nM (active) and 303 nM (active)
CC[C@H](C)C(=O)O[C@H]1C[C@H](O)C=C2C=C[C@H](C)[C@H](CC[C@@H](O)C[C@@H](O)CC(=O)O)[C@H]21,,2.28 µM (active)
FC(F)(F)C(F)(F)C(F)(F)C(F)(F)C(F)(F)C(F)(F)I,inactive,
NCC(F)(F)C(F)(F)C(F)(F)C(F)(F)F,inactive,
NNC(=O)c1ccncc1,inactive,
CCCC(CCC)C(=O)O,inactive,
O=C(Cl)C(F)(F)C(F)(F)C(F)(F)C(=O)Cl,inactive,
CCN(CC)C(=S)SSC(=S)N(CC)CC,,118 nM (active) and 54.8 nM (active)
